The campaign covered roughly 5,500 compounds. About 2,000 (36%) were called active. About 18% were inconclusive and are not listed. No stated cut-off is given here; in the data, active means normalized growth mostly below about 0.91 (no sharp cut-off); inconclusive means no clear call, values can overlap the other calls; inactive means mostly above about 0.92. This is one part of the list.
Assay: chemical genetic growth profiling, strain panel (AID 1159580);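 further: tested at 20 µM; growth read once vehicle control cultures reached saturation at 30 °C; 1 = growth at the plate median or of vehicle wells; lower values mean less growth of the strain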
Settings: growth OD

Measured: normalized growth

O=C(O)CCCCC1SCC2NC(=O)NC21 (centres undefined)
inactive: S. cerevisiae deletion strains, locus YJL187C, strain SWE1, active compounds read low 0.991 | S. cerevisiae deletion strains, locus YJR043C, strain POL32, active compounds read low 0.971 | S. cerevisiae deletion strains, locus YJR066W, strain TOR1, active compounds read low 0.983 | S. cerevisiae deletion strains, locus YKL009W, strain mrt4, active compounds read low 0.994 | S. cerevisiae deletion strains, locus YKL068W, active compounds read low 1.01 | S. cerevisiae deletion strains, locus YKL085W, strain MDH1 (second series), active compounds read low 1.01 | S. cerevisiae deletion strains, locus YKL085W, strain MDH1, active compounds read low 1.01 | S. cerevisiae deletion strains, locus YKL160W, strain elf1, active compounds read low 1 | S. cerevisiae deletion strains, locus YKL190W, strain CNB1, active compounds read low 1.03 | S. cerevisiae deletion strains, locus YKR001C, strain vps1, active compounds read low 1 | S. cerevisiae deletion strains, locus YKR026C, strain gcn3, active compounds read low 0.982 | S. cerevisiae deletion strains, locus YKR091W, strain srl3, active compounds read low 0.992 | S. cerevisiae deletion strains, locus YLL001W, strain dnm1, active compounds read low 0.989 | S. cerevisiae deletion strains, locus YLL026W, active compounds read low 0.982 | S. cerevisiae deletion strains, locus YLL041C, strain sdh2, active compounds read low 0.977 | S. cerevisiae deletion strains, locus YLR027C, strain aat2, active compounds read low 0.994 | S. cerevisiae deletion strains, locus YLR039C, strain RIC1, active compounds read low 1.06 | S. cerevisiae deletion strains, locus YLR058C, strain SHM2, active compounds read low 1.01 | S. cerevisiae deletion strains, locus YLR102C, strain apc9, active compounds read low 0.998 | S. cerevisiae deletion strains, locus YLR113W, strain HOG1, active compounds read low 0.991 | S. cerevisiae deletion strains, locus YLR221C, strain rsa3, active compounds read low 1.01 | S. cerevisiae deletion strains, locus YLR258W, strain gsy2, active compounds read low 0.995 | S. cerevisiae deletion strains, locus YLR262C, strain YPT6 (second series), active compounds read low 0.992 | S. cerevisiae deletion strains, locus YLR262C, strain YPT6, active compounds read low 1.02 | S. cerevisiae deletion strains, locus YLR268W, strain sec22, active compounds read low 0.99 | S. cerevisiae deletion strains, locus YLR320W, strain mms22, active compounds read low 0.999 | S. cerevisiae deletion strains, locus YLR330W, strain CHS5, active compounds read low 1.01 | S. cerevisiae deletion strains, locus YLR342W, strain FKS1 (second series), active compounds read low 1 | S. cerevisiae deletion strains, locus YLR342W, strain FKS1, active compounds read low 0.972 | S. cerevisiae deletion strains, locus YLR357W, strain rsc2, active compounds read low 0.962 | S. cerevisiae deletion strains, locus YLR370C, strain arc18, active compounds read low 0.998 | S. cerevisiae deletion strains, locus YLR371W, strain rom2, active compounds read low 1.02 | S. cerevisiae deletion strains, locus YLR384C, strain iki3, active compounds read low 0.985 | S. cerevisiae deletion strains, locus YLR418C, strain cdc73, active compounds read low 1.02 | S. cerevisiae deletion strains, locus YML016C, strain PPZ1, active compounds read low 1.01 | S. cerevisiae deletion strains, locus YML032C, strain rad52, active compounds read low 0.983 | S. cerevisiae deletion strains, locus YML120C, strain ndi1, active compounds read low 0.976 | S. cerevisiae deletion strains, locus YML124C, strain tub3, active compounds read low 0.996 | S. cerevisiae deletion strains, locus YMR058W, strain fet3, active compounds read low 0.984 | S. cerevisiae deletion strains, locus YMR078C, strain ctf18, active compounds read low 1.02 | S. cerevisiae deletion strains, locus YMR125W, strain sto1, active compounds read low 0.989 | S. cerevisiae deletion strains, locus YMR129W, active compounds read low 0.997 | S. cerevisiae deletion strains, locus YMR205C, strain PFK2, active compounds read low 1 | S. cerevisiae deletion strains, locus YMR223W, strain ubp8, active compounds read low 1 | S. cerevisiae deletion strains, locus YMR231W, strain pep5, active compounds read low 0.997 | S. cerevisiae deletion strains, locus YMR307W, strain GAS1, active compounds read low 1.01 | S. cerevisiae deletion strains, locus YNL067W, strain RPL9B, active compounds read low 1 | S. cerevisiae deletion strains, locus YNL071W, strain lat1, active compounds read low 0.979 | S. cerevisiae deletion strains, locus YNL183C, strain NPR1, active compounds read low 0.984 | S. cerevisiae deletion strains, locus YNL209W, strain ssb2, active compounds read low 0.995 | S. cerevisiae deletion strains, locus YNL233W, strain BNI4, active compounds read low 0.99 | S. cerevisiae deletion strains, locus YNL248C, strain rpa49, active compounds read low 0.982 | S. cerevisiae deletion strains, locus YNL250W, strain rad50, active compounds read low 1.01 | S. cerevisiae deletion strains, locus YNL271C, strain bni1, active compounds read low 0.996 | S. cerevisiae deletion strains, locus YNL298W, strain CLA4, active compounds read low 1 | S. cerevisiae deletion strains, locus YNL307C, strain MCK1, active compounds read low 0.997 | S. cerevisiae deletion strains, locus YNL322C, strain KRE1 (second series), active compounds read low 0.973 | S. cerevisiae deletion strains, locus YNR049C, strain mso1, active compounds read low 0.978 | S. cerevisiae deletion strains, locus YNR052C, strain pop2, active compounds read low 0.996 | S. cerevisiae deletion strains, locus YOL006C, strain TOP1, active compounds read low 1.09 | S. cerevisiae deletion strains, locus YOL012C, strain htz1 1.05 | S. cerevisiae deletion strains, locus YOL147C, strain pex11, active compounds read low 1 | S. cerevisiae deletion strains, locus YOR001W, strain rrp6, active compounds read low 0.987 | S. cerevisiae deletion strains, locus YOR061W, strain CKA2, active compounds read low 1 | S. cerevisiae deletion strains, locus YOR069W, strain VPS5, active compounds read low 1.01 | S. cerevisiae deletion strains, locus YOR070C, strain gyp1, active compounds read low 1 | S. cerevisiae deletion strains, locus YOR080W, strain dia2, active compounds read low 0.978 | S. cerevisiae deletion strains, locus YOR083W, strain WHI5, active compounds read low 0.992 | S. cerevisiae deletion strains, locus YOR106W, strain vam3, active compounds read low 0.975 | S. cerevisiae deletion strains, locus YOR136W, strain idh2, active compounds read low 0.986 | S. cerevisiae deletion strains, locus YOR144C, strain elg1, active compounds read low 0.988 | S. cerevisiae deletion strains, locus YOR184W, strain ser1, active compounds read low 0.956 | S. cerevisiae deletion strains, locus YOR231W, strain MKK1, active compounds read low 1.01 | S. cerevisiae deletion strains, locus YOR265W, strain rbl2, active compounds read low 1.01 | S. cerevisiae deletion strains, locus YOR270C, strain vph1, active compounds read low 1.01 | S. cerevisiae deletion strains, locus YOR290C, strain snf2, active compounds read low 0.977 | S. cerevisiae deletion strains, locus YOR316C, strain cot1, active compounds read low 1 | S. cerevisiae deletion strains, locus YPL051W, strain arl3, active compounds read low 1.01 | S. cerevisiae deletion strains, locus YPL078C, strain atp4, active compounds read low 0.955 | S. cerevisiae deletion strains, locus YPL106C, strain sse1, active compounds read low 0.994 | S. cerevisiae deletion strains, locus YPL240C, strain hsp82, active compounds read low 0.98 | S. cerevisiae deletion strains, locus YPL241C, strain CIN2, active compounds read low 1.01 | S. cerevisiae deletion strains, locus YPL256C, strain CLN2, active compounds read low 1 | S. cerevisiae deletion strains, locus YPR119W, strain clb2, active compounds read low 0.992 | S. cerevisiae deletion strains, locus YPR141C, strain kar3, active compounds read low 1.01 | S. cerevisiae deletion strains, locus YPR163C, strain tif3, active compounds read low 1.01 | S. cerevisiae deletion strains, locus YPR167C, strain met16, active compounds read low 1 | S. cerevisiae deletion strains, strain wtn01, active compounds read low 0.992 | S. cerevisiae strains, strain wild type, active compounds read low 1.01

— PubChem BioAssay AID1159580 (chemical genetic matrix, 2015)
